High-throughput results (PubChem BioAssay)
ELG1 genotox = qHTS screen for small molecules that induce genotoxicity in human embryonic kidney (HEK293T) cells expressing luciferase-tagged ELG1; HEK293T ELG1-luciferase reporter, luminescence, 16 h; Potency, µM (doses to about 46 µM), hits mostly activators; actives 1.3% (n = 330,000); note: nearly all actives have a fitted effect of over 60% in size
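Step 1: seed 2,000 HEK293T ELG1-luciferase cells per well. Step 2: add compound or DMSO, incubate 16 hr at 37 °C. Step 3: ONE-Glo, 30 min at room temperature, read luminescence.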
ELG1 repair inh = qHTS screen for small molecules that inhibit ELG1-dependent DNA repair in human embryonic kidney (HEK293T) cells expressing luciferase-tagged ELG1 | HEK293T ELG1-luciferase reporter, luminescence, 16 h; DNA damage induced by 5-fluorouridine | Potency, µM (highest dose often 46.1 µM), usual class: inhibitors | actives 2.3% (n = 330,000) | AID 504467, 2011; note: nearly all actives have a fitted effect of over 55% in size
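In this reporter screen, reduction of luminescence relative to DMSO vehicle indicated activity. Compounds and 5-fluorouridine were added together to 2,000 cells per well, incubated for 16 hr at 37 °C, then developed with ONE-Glo.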
Rab9 promoter act = qHTS Assay for Rab9 Promoter Activators; Huh7 Rab9 promoter-luciferase reporter, luminescence, 24 h; Potency, µM (titrated, usually from 9.22 µM), actives largely listed as activators; actives 2.8% (n = 320,000); note: nearly all actives have a fitted effect of over 60% in size
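Cell-based reporter: Huh7 stable for Rab9 promoter-driven luciferase, plated in reduced-serum medium with 10% FBS at 1500 cells/well, compound-treated 24 h at 37 °C, luminescence read after 10 min reagent.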
NPC1 prom act = qHTS Assay for NPC1 Promoter Activators. Potency, µM (top dose mostly 9.22 µM), hits mostly activators. AID 485313, 2010. actives 2.4% (n = 320,000). Huh7 NPC1 promoter luciferase reporter, 24 h; note: nearly all actives have a fitted effect of over 60% in size
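Quantitative HTS used a cell-based reporter: Huh7 cells stably bearing the NPC1 promoter upstream of luciferase were treated with compounds for 24 h, and promoter activation was read as luminescence.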
SMN2 splice enh = qHTS Assay for Enhancers of SMN2 Splice Variant Expression; Potency, µM (doses to about 46.1 µM), most hits filed as activators; actives 2.8% (n = 210,000); HEK293 SMN2-luciferase splicing reporter, luminescence, 30-36 h; note: nearly all actives have a fitted effect of over 55% in size
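HEK293 cells carry an SMN2 […]–luciferase reporter in which exon 7 inclusion puts luciferase in frame. Cells were plated 10-12 h before compound addition, then incubated 30-36 h at 37C. ONE-Glo luminescence was read; sodium butyrate at 4.5 mM final served as control.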
FLuc modulator = qHTS profiling assay for firefly luciferase inhibitor/activator using purifed enzyme and Km concentrations of substrates (counterscreen for miR-21 project). Luciferin 4-monooxygenase (Photinus pyralis), P08659. purified FLuc, Km substrates, luminescence inhibition. Potency, µM (titrated, usually from 57.5 µM), most hits filed as inhibitors. actives 6.9% (n = 360,000). AID 588342, 2011; note: nearly all actives have a fitted effect of over 55% in size
Target sequence (P08659 whole entry, looked up): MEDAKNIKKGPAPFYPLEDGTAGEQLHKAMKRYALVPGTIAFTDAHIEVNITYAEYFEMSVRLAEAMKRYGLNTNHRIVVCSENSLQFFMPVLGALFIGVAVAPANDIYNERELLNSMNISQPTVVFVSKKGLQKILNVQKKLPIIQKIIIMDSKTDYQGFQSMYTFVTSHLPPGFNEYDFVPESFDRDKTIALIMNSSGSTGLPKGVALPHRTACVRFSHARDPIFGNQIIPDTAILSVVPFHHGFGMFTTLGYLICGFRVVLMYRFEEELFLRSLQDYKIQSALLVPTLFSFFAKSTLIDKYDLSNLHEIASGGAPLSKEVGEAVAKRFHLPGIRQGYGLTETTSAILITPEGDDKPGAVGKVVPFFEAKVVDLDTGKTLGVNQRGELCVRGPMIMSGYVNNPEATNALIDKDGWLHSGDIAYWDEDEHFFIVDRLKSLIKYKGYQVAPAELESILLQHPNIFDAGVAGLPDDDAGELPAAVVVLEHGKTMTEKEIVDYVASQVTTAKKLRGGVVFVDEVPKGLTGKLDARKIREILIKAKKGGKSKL
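Biochemical qHTS of compounds, final roughly 60 µM downward over six points, against 10 nM purified firefly luciferase using Km concentrations of substrates (10 uM D-luciferin, 10 uM ATP) in Tris acetate pH 7.5 buffer; luminescence output.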
Each line names hits and unclear results; the compound was inactive in the other large screens. Shown are actives, neighbours in structure and some others; about 9.2% of the full set was active somewhere. Calls come from the whole dose curve; as a rule, active = well fitted curve in the direction sought with a large enough effect; inconclusive = small, poorly fitted or top-dose-only effect, or another doubt; inactive = no such curve, though single readings can be large; an effect the other way counts as inactive or inconclusive.

CCCCCCNC(=O)N[C@H](C(=O)NCCC[C@H]1CN2C(=NC[C@H]2C)N1CCC(c1ccccc1)c1ccccc1)C(C)O (stereo partly drawn)	ELG1 repair inh inconclusive, FLuc modulator inconclusive (no result: SMN2 splice enh)
Cn1ncc(C#N)c1NC(=O)c1cc(-c2ccccc2Cl)on1	ELG1 repair inh inconclusive, FLuc modulator 27µM
Cc1c(-c2nc(-c3ccccc3)no2)nnn1-c1ccc(F)c(Cl)c1	none (no result: ELG1 genotox, ELG1 repair inh, Rab9 promoter act, NPC1 prom act, SMN2 splice enh)
COCCNC(=O)c1ccc2c3n(nc2c1)-c1ccccc1CO3	ELG1 genotox inconclusive, ELG1 repair inh inconclusive, Rab9 promoter act 1µM, NPC1 prom act 1.12µM, FLuc modulator 3.79µM (no result: SMN2 splice enh)
O=C1CN(S(=O)(=O)c2ccc(Cl)cc2)c2ccccc2N1	none (no result: SMN2 splice enh)
CCN=C1S/C(=C\c2sccc2C)C(=O)N1CC	ELG1 genotox inconclusive, ELG1 repair inh inconclusive, Rab9 promoter act inconclusive, NPC1 prom act inconclusive, FLuc modulator 12µM
Cc1ccccc1Cn1c(=O)n(CC2CCC(C(=O)N3CCC(C)CC3)CC2)c(=O)c2sccc21 (stereo not drawn)	none (no result: ELG1 genotox, ELG1 repair inh, Rab9 promoter act, NPC1 prom act, SMN2 splice enh)
CSc1nnc(N2C(=O)C(O)=C(C(=O)c3ccco3)C2c2ccccc2)s1 (stereo not drawn)	none (no result: SMN2 splice enh)
CCc1ccc(-c2cc(N)n(-c3ccccc3)n2)cc1	ELG1 genotox 2.6µM, ELG1 repair inh inconclusive, Rab9 promoter act 1.3µM, NPC1 prom act 0.56µM, SMN2 splice enh 5µM, FLuc modulator 1.7µM
CC(C)(C)OC(=O)N1CCC(CC2CC(c3ccc(Cl)cc3)=NO2)(C(=O)NCC2CCCCC2)CC1 (stereo not drawn)	none (no result: SMN2 splice enh)
CCc1noc(C)c1C(=O)N1CCN(S(=O)(=O)c2ccccc2C(F)(F)F)CC1	none (no result: SMN2 splice enh)
CC(=O)c1c(C)oc2ccc(OCc3ccccc3)cc12	ELG1 repair inh inconclusive, FLuc modulator 16.9µM (no result: SMN2 splice enh)
Cc1ccc(C(=O)OCC(=O)c2ccc(CC(=O)N3CCOCC3)s2)c(C)c1	FLuc modulator 16.9µM (no result: SMN2 splice enh)
CN(C)S(=O)(=O)N1CCN(C(=O)c2ccc3c(c2)OCO3)CC1	none (no result: SMN2 splice enh)
COc1ccc(-c2cccc(-c3cc(=O)oc4cc(OC)cc(OC)c34)c2)cc1	ELG1 repair inh inconclusive (no result: Rab9 promoter act, NPC1 prom act, SMN2 splice enh, FLuc modulator)
NNC(=O)CCC(=O)Nc1ccccc1	none
Cc1ccc(NCCC(=O)c2cccs2)cc1C	ELG1 genotox inconclusive, ELG1 repair inh inconclusive, Rab9 promoter act inconclusive, SMN2 splice enh inconclusive, FLuc modulator 3.4µM
COC(=O)Nc1nc2ccc(SC(C)C)cc2[nH]1	ELG1 genotox 5.8µM, ELG1 repair inh inconclusive, SMN2 splice enh inconclusive, FLuc modulator inconclusive
O=C(Nc1ccccc1NC(=O)c1c(F)cccc1F)c1c(F)cccc1F	none (no result: SMN2 splice enh)
COCCNC(=O)c1ccc2c3n(nc2c1)-c1ccc(Cl)cc1CO3	ELG1 genotox inconclusive, ELG1 repair inh inconclusive, Rab9 promoter act 3.55µM, NPC1 prom act 1.41µM, FLuc modulator 8.49µM (no result: SMN2 splice enh)
COc1ccc(NC(=O)c2oc3ccccc3c2NC(=O)c2ccco2)cc1	ELG1 repair inh 10µM, FLuc modulator 13µM
CC(CO)(CO)N=Cc1cc(I)cc(I)c1O	none (no result: ELG1 genotox, ELG1 repair inh, Rab9 promoter act, NPC1 prom act, FLuc modulator)
CCOc1cccc(CC(=O)Nc2ccc3nc(N4CCCCC4)cc(C)c3c2)c1OCC	none (no result: ELG1 genotox, ELG1 repair inh, Rab9 promoter act, NPC1 prom act, SMN2 splice enh)
COc1ccc(-c2csc(N3C(=O)CNC3=S)n2)cc1	ELG1 genotox 3.3µM, ELG1 repair inh inconclusive, Rab9 promoter act 0.5µM, NPC1 prom act 0.56µM, SMN2 splice enh 1.3µM, FLuc modulator 0.85µM
S=C(Nc1ccc(Br)cc1)N1CCCC1	ELG1 repair inh inconclusive, SMN2 splice enh 8.91µM, FLuc modulator 15.1µM
COc1cc(/C=N/NC(=O)c2cc(-c3ccc4c(c3)OCO4)n[nH]2)ccc1O	ELG1 repair inh inconclusive, FLuc modulator inconclusive
NC(=S)N=Nc1ccc(NN=C(N)N)cc1	FLuc modulator 21.3µM (no result: SMN2 splice enh)
